Bioassay records (PubChem)
Shown are actives, neighbours in structure and some others; about 7.4% of the full set was active somewhere.
ELG1 genotoxic: genotoxicity induction in ELG1-luciferase HEK293T cells. HEK293T ELG1-luciferase reporter, luminescence, 16 h. Potency, µM (top dose mostly 46 µM), usual class: activators. hit rate 1.3% among 330,000. AID 504466; also: nearly all actives have a fitted effect of over 60% in size
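ELG1-luciferase HEK293T cells, 2,000/well; compound pinned in; 16 hr, 37 °C, 5% CO2; ONE-Glo, 30 min RT; luminescence on CCD imager.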
NPC1 prom act: activates the NPC1 promoter; Huh7 NPC1 promoter luciferase reporter, 24 h; Potency, µM (top dose mostly 9.22 µM), most hits filed as activators; hit rate 2.4% among 320,000; AID 485313; also: nearly all actives have a fitted effect of over 60% in size
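Quantitative HTS used a cell-based reporter: Huh7 cells stably bearing the NPC1 promoter upstream of luciferase were treated with compounds for 24 h, and promoter activation was read as luminescence.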
SMN2 splice enh: enhancers of SMN2 splice variant expression; HEK293 SMN2-luciferase splicing reporter, luminescence, 30-36 h; Potency, µM (highest dose often 46.1 µM), hits mostly activators; hit rate 2.8% among 210,000; AID 1458; also: nearly all actives have a fitted effect of over 55% in size
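HEK293 cells carry an SMN2 minigene-luciferase reporter in which exon 7 inclusion puts luciferase in frame. Cells were seeded at 2000 cells/well, attached for 10-12 hours, then exposed to compounds for 30-36 hours at 37C before ONE-Glo luminescence.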
Rab9 prom act: activates the Rab9 promoter; AID 485297; hit rate 2.8% among 320,000; Huh7 Rab9 promoter-luciferase reporter, luminescence, 24 h; Potency, µM (series often up to 9.22 µM), usual class: activators; also: nearly all actives have a fitted effect of over 60% in size
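Quantitative HTS format; Huh7 Rab9-luciferase reporter cells (1500/well) receive compound 2 h post-plating, incubate 24 h at 37 °C, then get luciferase reagent for 10 min before luminescence reading.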
FLuc counter: counter-screen for miR-21 project: firefly luciferase inhibitors or activators. P08659. purified FLuc, Km substrates, luminescence inhibition. Potency, µM (titrated, usually from 57.5 µM), usual class: inhibitors. hit rate 6.9% among 360,000. AID 588342; also: nearly all actives have a fitted effect of over 55% in size
Target sequence (P08659 whole entry, looked up): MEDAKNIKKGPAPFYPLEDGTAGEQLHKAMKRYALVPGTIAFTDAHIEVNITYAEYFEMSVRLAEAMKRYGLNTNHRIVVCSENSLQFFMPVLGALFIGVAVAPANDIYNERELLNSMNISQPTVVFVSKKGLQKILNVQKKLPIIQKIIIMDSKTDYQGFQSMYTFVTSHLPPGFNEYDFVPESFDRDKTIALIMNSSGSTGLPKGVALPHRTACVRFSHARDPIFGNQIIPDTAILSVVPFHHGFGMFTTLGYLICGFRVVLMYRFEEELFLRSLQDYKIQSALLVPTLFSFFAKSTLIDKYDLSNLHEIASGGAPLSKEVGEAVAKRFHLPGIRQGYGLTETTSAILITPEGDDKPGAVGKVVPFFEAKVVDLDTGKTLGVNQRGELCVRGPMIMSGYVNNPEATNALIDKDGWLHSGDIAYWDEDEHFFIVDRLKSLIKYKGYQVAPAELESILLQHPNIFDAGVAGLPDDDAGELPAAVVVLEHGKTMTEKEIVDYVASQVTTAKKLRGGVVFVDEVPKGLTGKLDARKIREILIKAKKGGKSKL
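Biochemical qHTS of compounds, final roughly 60 µM downward over six points, against 10 nM purified firefly luciferase using Km concentrations of substrates (10 uM D-luciferin, 10 uM ATP) in Tris acetate pH 7.5 buffer; luminescence output.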
Large screens that a line does not name were inactive. Calls follow the shape of the dose curve; as a rule, active = well fitted curve in the direction sought with a large enough effect; inconclusive = small, poorly fitted or top-dose-only effect, or another doubt; inactive = no such curve, though single readings can be large; an effect the other way counts as inactive or inconclusive.

CC(=O)NCCNc1ccc([N+](=O)[O-])cn1	none
CCc1nc(SCc2cc(=O)c3cc(C)ccc3[nH]2)n[nH]1	none (no result: ELG1 genotoxic, NPC1 prom act, SMN2 splice enh, Rab9 prom act)
O=C(c1cnn(-c2ccc(F)cc2)c1-n1cccc1)N1CCN(c2ccccc2)CC1	none (no result: ELG1 genotoxic, NPC1 prom act, SMN2 splice enh, Rab9 prom act)
CCOc1ccc(-c2nn[nH]n2)cc1	FLuc counter 11µM
COc1ccc(-c2nn(-c3ccccc3)cc2N)cc1	ELG1 genotoxic inconclusive, NPC1 prom act 3.55µM, SMN2 splice enh 14.1µM, Rab9 prom act 2.82µM, FLuc counter 10.7µM
CCOC(=O)c1cc(C)n(CC2CCC(C(=O)Nc3ccccc3OC)CC2)c1C (stereo unspecified)	none (no result: ELG1 genotoxic, NPC1 prom act, SMN2 splice enh, Rab9 prom act)
Cc1ccc(C)c(N2CCN(c3nc4ccccc4n4nnnc34)CC2)c1	none (no result: ELG1 genotoxic, NPC1 prom act, Rab9 prom act)
Cc1cc(C)c2oc(-c3ccc(C)c(NC(=S)NC(=O)/C=C/c4ccco4)c3)nc2c1	FLuc counter inconclusive
Cc1ccc(/C=N/NC(=S)N2CCOCC2)cc1	ELG1 genotoxic inconclusive, FLuc counter 15µM
COC(=O)Cn1c(C2CC(=O)N(c3c(C)cccc3C)C2)nc2ccccc21 (stereo unspecified)	none (no result: ELG1 genotoxic, NPC1 prom act, SMN2 splice enh, Rab9 prom act)
CCCc1nn2c(C)c(-c3ccccc3)nc2s1	FLuc counter 1.5µM (no result: ELG1 genotoxic, NPC1 prom act, Rab9 prom act)
Clc1ccc(-c2cc(COc3ccccc3)on2)cc1	SMN2 splice enh inconclusive, Rab9 prom act inconclusive, FLuc counter 11µM
Cc1ccc(NC(=O)c2cc(C)n(-c3ccccc3)c2C)cc1	ELG1 genotoxic 0.23µM, Rab9 prom act inconclusive, FLuc counter 0.054µM
Cc1cc(F)ccc1NC(=O)C1CCC(CNS(=O)(=O)c2ccc3c(c2)CCCC(=O)N3)CC1 (stereo unspecified)	none (no result: ELG1 genotoxic, NPC1 prom act, SMN2 splice enh, Rab9 prom act)
COc1ccc2[nH]cc(CCO)c2c1	none (no result: ELG1 genotoxic, NPC1 prom act, Rab9 prom act, FLuc counter)
O=C(N/N=C/c1ccc[nH]1)c1ccc(Cl)cc1	FLuc counter 11µM
COc1cccc(CSc2nc3ccncc3n2CC(=O)Nc2ccc(OC)c(OC)c2OC)c1	SMN2 splice enh inconclusive, FLuc counter 15µM (no result: ELG1 genotoxic, NPC1 prom act, Rab9 prom act)
COc1ccc(NC(=O)N2CCc3c(sc4c3CCCC4)C2c2ccccc2OC)cc1 (stereo unspecified)	none (no result: ELG1 genotoxic, NPC1 prom act, SMN2 splice enh, Rab9 prom act)
Nc1nc(SCC(=O)Nc2cccc(S(=O)(=O)N3CCCCCC3)c2)n[nH]1	FLuc counter 16.9µM
c1ccc(-c2nn[nH]n2)nc1	none (no result: SMN2 splice enh)
CCOc1cccc(-c2csc(C3COc4ccccc4O3)n2)c1 (stereo unspecified)	ELG1 genotoxic inconclusive, NPC1 prom act inconclusive, SMN2 splice enh 4µM, Rab9 prom act 4µM, FLuc counter 2.1µM
C(=C\c1ccccc1)/CSc1ccccn1	NPC1 prom act inconclusive, Rab9 prom act 3.5µM, FLuc counter 12µM
O=C(CSc1nnc(-c2ccccc2)o1)N1CCCc2ccccc21	none (no result: ELG1 genotoxic, NPC1 prom act, Rab9 prom act)
COc1cccc(CNc2cc(C)nc3nc(-c4ccc(C)cc4)nn23)c1	FLuc counter 1.7µM (no result: ELG1 genotoxic, NPC1 prom act, SMN2 splice enh, Rab9 prom act)
CCc1ccc(OCc2cnc(Cl)s2)cc1	ELG1 genotoxic inconclusive, FLuc counter 21µM
Cc1cc(C)cc(C(=O)N2CC(=O)Nc3ccc(Br)cc3C2c2ccccc2)c1 (stereo unspecified)	none (no result: ELG1 genotoxic, NPC1 prom act, SMN2 splice enh, Rab9 prom act)
CCN(CC)C(=O)c1ccc(Nc2nnc(-c3ccc(C)c(S(=O)(=O)NC)c3)c3ccccc23)cc1	none (no result: ELG1 genotoxic, NPC1 prom act, Rab9 prom act)
COc1cc(C(=O)Nc2nc3ccc(S(C)(=O)=O)cc3s2)cc(OC)c1C	none (no result: SMN2 splice enh)
CCc1sc(C(=O)Nc2cccc(C(C)=O)c2)cc1C	SMN2 splice enh inconclusive, Rab9 prom act inconclusive, FLuc counter 11µM
CCCN1C/C(=C/c2ccc3c(c2)OCO3)C(=O)/C(=C/c2ccc3c(c2)OCO3)C1	none
CC(C)(C)C1CCc2c(sc(NC(=O)c3ccco3)c2C(N)=O)C1 (stereo unspecified)	ELG1 genotoxic inconclusive, NPC1 prom act inconclusive, Rab9 prom act 2.82µM, FLuc counter 0.426µM
COc1ccc(NC(=O)N2CCC(CN3CCCC3)CC2)c(OC)c1	none (no result: ELG1 genotoxic, NPC1 prom act, SMN2 splice enh, Rab9 prom act)
CCCN1C(=O)/C(=C\C=C2/Sc3ccccc3N2CC)SC1=S	none
Clc1ccc(-c2nc(-c3cnccn3)no2)cc1	ELG1 genotoxic inconclusive, NPC1 prom act 0.562µM, Rab9 prom act 0.708µM, FLuc counter 2.39µM (no result: SMN2 splice enh)
CC(/C=N/Nc1nnc(C)c(=O)[nH]1)=C\c1ccccc1	NPC1 prom act inconclusive, SMN2 splice enh inconclusive, Rab9 prom act inconclusive, FLuc counter 12µM
O=C(C[n+]1ccc(C(=O)NCc2ccccc2)cc1)c1ccc(OC(F)F)cc1	none (no result: SMN2 splice enh)
